These results are taken from PubChem BioAssay (Tox21).

Test [1] in a line: qHTS assay to identify small molecule antagonists of the glucocorticoid receptor (GR) signaling pathway - cell viability counter screen (AID 720693; also: nearly all actives have a fitted effect of over 55% in size). (In general: qHTS replaces the single test concentration by a dilution series.)
Test [2] can be described thus: qHTS assay for identifying genotoxic compounds that show differential cytotoxicity against isogenic chicken DT40 cell lines with known DNA damage response pathways - wild type cell line (AID 743012). Also: nearly all actives have a fitted effect of over 60% in size. Also: potency is read from the fitted curve at half-maximal effect. The gist of the method:
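Parental DNA repair-proficient DT40 cells, 300 per well, were pre-incubated ~0.5 h at 37 C/5% CO2, pin-dosed with compounds in DMSO, then incubated 40 h. Viability was read as CellTiter-Glo luminescence after 30 min at room temperature.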

A short description of test [3]: qHTS assay for identifying genotoxic compounds that show differential cytotoxicity against isogenic chicken DT40 cell lines with known DNA damage response pathways - Rad54/Ku70 mutant cell line (AID 743015). Also: nearly all actives have a fitted effect of over 60% in size.
The nature of test [4]: qHTS assay to identify small molecule antagonists of the androgen receptor (AR) signaling pathway - cell viability counter screen (AID 743033; also: nearly all actives have a fitted effect of over 45% in size).
Test [5] is described as follows: qHTS assay to identify small molecule antagonists of the androgen receptor (AR) signaling pathway using the MDA cell line - cell viability counter screen (AID 743041; also: nearly all actives have a fitted effect of over 45% in size). The gist of the method: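 Same-well cytotoxicity was assessed by CellTiter-Fluor in MDA-kb2 AR-luc cells after 16 h of compound treatment under R1881 agonism.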
A short description of test [6]: qHTS assay to identify small molecule antagonists of the thyroid receptor (TR) signaling pathway - cell viability counter screen (AID 743064). Also: nearly all actives have a fitted effect of over 50% in size. The gist of the method: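 Compounds were tested on GH3.TRE-Luc cells in the presence of T3 at 1 nM final. Following 23.5 h at 37 °C, cell viability was quantified by CellTiter-Fluor.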
Test [7] is described as follows: qHTS assay to identify small molecule antagonists of the thyroid receptor (TR) signaling pathway (AID 743065). Also: series mostly up to about 70 µM; nearly all actives have a fitted effect of over 55% in size. The gist of the method: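 GH3.TRE-Luc rat pituitary cells (two TREs driving luciferase) were dosed with compound, then stimulated with 1 nM T3 (final) for 23.5 h at 37 C. ONE-Glo luminescence was the read-out, with CellTiter-Fluor fluorescence as the cytotoxicity counter-screen.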

Test [8] relates to thyroid hormone receptor (rat, GH3 cells). The test can be described thus: qHTS assay to identify small molecule agonists of the thyroid receptor (TR) signaling pathway (AID 743066; calls by dose curve).
For test [9], the target named is Estrogen receptor (Homo sapiens) (UniProt P03372). In words: qHTS assay to identify small molecule agonists of the estrogen receptor alpha (ER-alpha) signaling pathway (AID 743075; calls by dose curve).
For test [10] the target is unchanged. The test can be described thus: qHTS assay to identify small molecule agonists of the estrogen receptor alpha (ER-alpha) signaling pathway using the BG1 cell line (AID 743079). Also: nearly all actives have a fitted effect of over 20% in size.
A short description of test [11]: qHTS assay to identify small molecule antagonists of the estrogen receptor alpha (ER-alpha) signaling pathway using the BG1 cell line (AID 743080; calls by dose curve;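 also: BG1 cells stimulated with 17beta-estradiol alongside compound; series mostly up to about 70 µM; nearly all actives have a fitted effect of over 25% in size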). In short, it runs like this:
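Endogenous full-length ER-alpha in BG1-Luc-4E2 cells drives a stably integrated 4×ERE luciferase gene; compounds were tested against 17beta-estradiol over 21.5 h, with luminescence and multiplexed viability fluorescence recorded.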

Test [12] addresses Aromatase (Homo sapiens) (UniProt P11511). In words: qHTS assay to identify aromatase inhibitors (AID 743083). Also: series mostly up to about 70 µM; nearly all actives have a fitted effect of over 55% in size.
Test [13] concerns the target Estrogen receptor (Homo sapiens) (UniProt P03372). The test can be described thus: qHTS assay to identify small molecule antagonists of the estrogen receptor alpha (ER-alpha) signaling pathway (AID 743069; active = well fitted curve in the direction sought with a large enough effect in the signal ratio in the repeat runs, not every such curve was filed as active; the % refers to the signal ratio). In short, it runs like this: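 Reporter cells (ER-alpha-bla, HEK293 background) are conditioned overnight in stripped-serum medium (2% charcoal-stripped FBS). Compound and 17beta-estradiol exposure runs 18 hr at 37C, 5% CO2.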

Test [14] is described as follows: qHTS assay to identify small molecule antagonists of the estrogen receptor alpha (ER-alpha) signaling pathway - cell viability counter screen (AID 743074; calls by dose curve;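 also: HEK293 cells carrying ER-alpha-UAS-bla reporter stimulated with 17beta-estradiol; nearly all actives have a fitted effect of over 45% in size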).
Test [15] in a line: qHTS assay to identify small molecule antagonists of the estrogen receptor alpha (ER-alpha) signaling pathway using the BG1 cell line - cell viability counter screen (AID 743081).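 Also: compound given together with 17beta-estradiol as the ER stimulus; series mostly up to about 70 µM; nearly all actives have a fitted effect of over 45% in size.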
Test [16] deals with Androgen receptor (Homo sapiens) (UniProt P10275). The test can be described thus: qHTS assay to identify small molecule antagonists of the androgen receptor (AR) signaling pathway (AID 743035; active = well fitted inhibition curve with a large enough effect in the signal ratio in the repeat runs, not every such curve was filed as active; the % refers to the signal ratio). In short, it runs like this: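 HEK293 cells stably carrying a UAS-driven beta-lactamase reporter (AR-UAS-bla GripTite) were plated for 4 h at 37C, then given compound and the agonist R1881 and incubated 16 h. Reporter activity was read by LiveBLAzer B/G FRET fluorescence after 2 h at room temperature.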

For test [17] the target is unchanged. In words: qHTS assay to identify small molecule agonists of the androgen receptor (AR) signaling pathway using the MDA cell line (AID 743040; also: nearly all actives have a fitted effect of over 20% in size). In short, it runs like this:
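Human breast carcinoma MDA-kb2 reporter cells (MMTV-luc, AR/GR elements) were treated for 16 h at 37C in 0% CO2 following a 5 h settling period. Signal was quantified by ONE-Glo luminescence.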

Test [18] shares this target. In words: qHTS assay to identify small molecule antagonists of the androgen receptor (AR) signaling pathway using the MDA cell line (AID 743042; also: nearly all actives have a fitted effect of over 55% in size). The gist of the method: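 MDA-kb2 breast carcinoma cells carrying MMTV-luciferase (AR/GR responsive) were co-treated with compounds and the agonist R1881 for 16 h at 37C. Inhibition read as ONE-Glo luminescence; CellTiter-Fluor fluorescence measured in parallel for cytotoxicity.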

The nature of test [19]: qHTS assay for identifying genotoxic compounds that show differential cytotoxicity against isogenic chicken DT40 cell lines with known DNA damage response pathways - Rev3 mutant cell line (AID 743014). Also: nearly all actives have a fitted effect of over 55% in size.

Results filed as inconclusive are left out. Activity calls are given as the source filed them. Unless noted, calls follow the shape of the dose curve; as a rule, active = well fitted curve in the direction sought with a large enough effect in the repeat runs; inconclusive = weak or mixed curves; inactive = no such curve, though single readings can be large; an effect the other way counts as inactive or inconclusive.

Aromatase (Homo sapiens), sequence (P11511 whole entry, looked up): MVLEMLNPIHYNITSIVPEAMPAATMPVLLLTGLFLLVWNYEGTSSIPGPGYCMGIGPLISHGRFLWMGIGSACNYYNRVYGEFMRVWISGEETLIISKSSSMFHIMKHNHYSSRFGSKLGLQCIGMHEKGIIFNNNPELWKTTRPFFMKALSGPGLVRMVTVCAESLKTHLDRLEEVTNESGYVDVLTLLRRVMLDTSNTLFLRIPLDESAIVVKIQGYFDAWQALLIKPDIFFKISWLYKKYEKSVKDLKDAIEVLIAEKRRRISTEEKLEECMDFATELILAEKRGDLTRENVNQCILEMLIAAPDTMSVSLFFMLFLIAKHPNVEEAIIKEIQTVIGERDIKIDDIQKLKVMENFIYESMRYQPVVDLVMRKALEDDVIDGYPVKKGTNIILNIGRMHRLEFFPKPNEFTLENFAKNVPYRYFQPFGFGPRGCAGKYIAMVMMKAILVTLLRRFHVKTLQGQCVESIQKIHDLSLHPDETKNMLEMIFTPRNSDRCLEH
Androgen receptor (Homo sapiens), sequence (P10275 whole entry, looked up): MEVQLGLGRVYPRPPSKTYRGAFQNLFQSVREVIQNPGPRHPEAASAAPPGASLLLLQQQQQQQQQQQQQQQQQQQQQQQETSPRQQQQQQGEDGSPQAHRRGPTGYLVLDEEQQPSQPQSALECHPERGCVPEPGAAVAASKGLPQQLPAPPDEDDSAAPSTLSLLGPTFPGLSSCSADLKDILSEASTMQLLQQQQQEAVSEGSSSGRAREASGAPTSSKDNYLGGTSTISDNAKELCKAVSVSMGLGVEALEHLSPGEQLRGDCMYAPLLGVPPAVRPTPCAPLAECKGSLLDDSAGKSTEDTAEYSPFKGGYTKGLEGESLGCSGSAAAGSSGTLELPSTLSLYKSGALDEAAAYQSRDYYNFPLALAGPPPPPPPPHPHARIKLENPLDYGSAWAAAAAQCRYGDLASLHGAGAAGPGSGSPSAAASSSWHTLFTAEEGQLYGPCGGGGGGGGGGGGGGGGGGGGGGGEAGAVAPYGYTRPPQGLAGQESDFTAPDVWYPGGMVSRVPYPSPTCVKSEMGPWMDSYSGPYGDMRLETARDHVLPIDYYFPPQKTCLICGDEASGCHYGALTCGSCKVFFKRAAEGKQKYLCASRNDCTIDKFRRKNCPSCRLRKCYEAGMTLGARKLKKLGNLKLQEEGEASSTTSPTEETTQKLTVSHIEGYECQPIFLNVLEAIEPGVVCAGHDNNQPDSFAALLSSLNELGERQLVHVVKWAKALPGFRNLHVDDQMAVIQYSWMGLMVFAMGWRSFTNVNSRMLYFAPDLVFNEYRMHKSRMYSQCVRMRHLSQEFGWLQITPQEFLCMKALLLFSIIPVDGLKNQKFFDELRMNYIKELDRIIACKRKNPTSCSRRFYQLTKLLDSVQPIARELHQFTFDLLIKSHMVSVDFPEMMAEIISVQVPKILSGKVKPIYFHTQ
Estrogen receptor (Homo sapiens), sequence (P03372 whole entry, looked up): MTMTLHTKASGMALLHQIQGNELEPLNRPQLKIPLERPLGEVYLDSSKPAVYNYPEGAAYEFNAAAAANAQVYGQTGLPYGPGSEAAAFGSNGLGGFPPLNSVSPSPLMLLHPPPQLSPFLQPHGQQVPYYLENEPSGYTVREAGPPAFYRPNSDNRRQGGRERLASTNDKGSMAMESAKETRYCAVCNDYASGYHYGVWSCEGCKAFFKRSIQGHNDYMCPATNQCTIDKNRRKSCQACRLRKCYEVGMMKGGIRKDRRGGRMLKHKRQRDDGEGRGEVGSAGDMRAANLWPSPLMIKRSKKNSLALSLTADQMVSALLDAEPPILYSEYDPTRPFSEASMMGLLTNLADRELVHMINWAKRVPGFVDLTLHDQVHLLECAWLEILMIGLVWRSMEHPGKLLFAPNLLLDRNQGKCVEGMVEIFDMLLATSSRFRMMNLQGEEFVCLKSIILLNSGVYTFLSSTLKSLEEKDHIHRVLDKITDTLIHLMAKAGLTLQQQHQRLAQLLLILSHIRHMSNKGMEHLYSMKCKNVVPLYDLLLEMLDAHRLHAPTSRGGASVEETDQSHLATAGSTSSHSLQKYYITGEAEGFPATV

Turning to `CC1=C(C(=O)O)N2C(=O)[C@@H](NC(=O)[C@H](N)C3=CCC=CC3)[C@H]2SC1`, the molecule was classed as inactive in test [1], in [4], in test [8], in [11] and in [12]. In addition, the Potency result in test [2], in test [3], in test [5], in [6], in test [7] and in [9] was “inactive” in each case. In addition, in test [10], the Potency entry was “inactive”.

As for `CCCC(=O)Nc1ccc(OCC(O)CNC(C)C)c(C(C)=O)c1` (stereo not drawn), the result in [1], in [4], in test [13], in test [14], in test [11] and in test [12] was inactive. Moreover, the Potency entry in [2], in test [3], in test [5], in test [9], in test [10] and in test [15] was “inactive” throughout.

For `CC(C)NCC(O)c1ccc2ccccc2c1` (stereo not drawn), the result in test [1], in test [4], in test [8], in test [14] and in test [12] was inactive. In addition, in [2], the Potency was 15 µM (active). Further, the Potency entry in test [5], in test [6], in test [7] and in [15] was “inactive” in each case.

As to `CCC(=O)c1c(O)cc(O)cc1O`, the molecule was classed as inactive in test [1], in test [16], in [18], in test [8], in [14] and in [11]. For the same molecule, the call in test [12] was inactive. Also, the Potency result in [2], in test [3], in test [17], in [5], in test [6] and in [7] was “inactive” throughout. In addition, the Potency result in test [9], in [10] and in test [15] was “inactive” in each case.

`C=CC/C=C/C`: the result in [1], in [4], in test [8], in test [13], in [14] and in test [11] was inactive. In test [12], the result was inactive. The Potency entry in test [2], in test [3], in test [5], in test [6], in test [7] and in test [9] was “inactive” in each case. In addition, the Potency entry in test [15] was “inactive”.

On to `CCCCCC(C)O` (stereo not drawn), for which the molecule was classed as inactive in test [1], in test [4], in test [8], in [14], in test [11] and in test [12]. In addition, the Potency entry in [2], in test [3], in test [5], in [6], in test [7] and in [9] was “inactive” throughout. Besides, the Potency entry in test [10] and in [15] was “inactive” each time.

As for `CCCCSCCCC`, the molecule was called inactive in [1], in [4], in [8], in test [14] and in test [12]. For the same molecule, the Potency entry in test [2], in test [3], in test [5], in [6], in [7] and in test [15] was “inactive” in each case.

As for `N#CCC(=O)NN`, the molecule was called inactive in test [1], in test [4], in test [8], in test [13], in [14] and in test [11]. Further, in test [12], the molecule was called inactive. For the same molecule, the Potency result in test [2], in [3], in [6], in [7], in [9] and in test [10] was “inactive” in each case. Besides, the Potency entry in [15] is “inactive”.

Consider `O/N=C/C=N/O`, for which the molecule was classed as inactive in test [1], in [4], in [8], in test [14] and in test [12]. For the same molecule, the Potency entry in [2], in [3], in [5], in test [6], in test [7] and in test [15] was “inactive” in each case.

In the case of `CC(C)COC(=O)c1ccccc1`, the molecule was called inactive in test [1], in [4], in [16], in test [18], in [8] and in [13]. Further, the result in test [14] and in test [11] was inactive. For the same molecule, the Potency result in [2], in [17], in test [5], in [6], in test [7] and in test [9] was “inactive” in each case. For the same molecule, the Potency result in test [15] is “inactive”.

As to `CC(N)CCCC(C)(C)O` (stereo not drawn), the call in [1], in [4], in [8], in [14] and in test [12] was inactive. Moreover, the Potency entry in [2], in [3], in test [5], in test [6], in test [7] and in [15] was “inactive” in each case.

As for `CCCC(CC)c1ccccc1` (stereo not drawn), the call in test [1], in [4], in [8], in test [13], in [14] and in [11] was inactive. Further, the result in [12] was inactive. Also, the Potency entry in [19], in test [3], in [5], in test [6], in [7] and in [9] was “inactive” in each case. Moreover, the Potency result in test [10] and in test [15] was “inactive” throughout.

Take `CC(Oc1cc(Cl)ccc1Cl)C(=O)O` (stereo not drawn): the molecule was called inactive in test [1], in test [4], in [16], in [18], in test [8] and in test [14]. Further, the molecule was called inactive in test [12]. For the same molecule, the Potency entry in test [2], in test [17], in test [5], in [6], in test [7] and in test [15] was “inactive” throughout.
